# Assay results reported in PubChem BioAssay (NCATS).
# Values without a mark were called inactive. Inconclusive results are not listed. Active and inactive are the calls of the source. Unless noted, calls follow the shape of the dose curve; as a rule, active = well fitted curve in either direction with a large enough effect (not every such curve was filed as active); inconclusive = small, poorly fitted or top-dose-only effect, or another doubt; inactive = flat fitted curve, though single readings scatter.
# Tests used:
# [1] = biological target: Lysosomal acid glucosylceramidase (Homo sapiens) (UniProt P04062); assay: Glucocerebrosidase-p2 (AID 348; in the data active = potency below about 10 µM; also: potency is read from the fitted curve at half-maximal effect); conditions: purified GBA, blue fluorogenic substrate, 40 min
# Method in brief: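 Normal human glucocerebrosidase (0.2 nM) with blue fluorogenic substrate (80 uM final) in citrate/phosphate pH 5.9 with 10mM sodium taurocholate, 0.01% tween-20; 40 min RT, NaOH/glycine stop; fluorescence Ex 365/Em 440; AC50 from a titration from 0.6 nM upwards.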
# [2] = AP1 Signaling Pathway (AID 357); conditions: ME-180 AP-1-bla reporter, EGF-induced, beta-lactamase ratio, 5 h; at 7.69 µM (top of the series) unless noted;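 also: ME-180 reporter cells stimulated with EGF at its EC50 level; % is scaled to controls: 0 for no effect and ±100 for the full control effect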
# Method in brief: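 First, ME-180 AP-1-bla cells were cultured overnight at 37 °C in low-serum Opti-MEM. Next, titrated compounds with EC50 EGF were incubated 5 hours. Finally, CCF4 was added for 2.5 hours and the 460/530 nm ratio recorded.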
# [3] = biological target: Cytochrome P450 1A2 (Homo sapiens) (UniProt P05177); assay: p450-cyp1a2 (AID 410; calls by dose curve; also: potency is read from the fitted curve at half-maximal effect;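 as to activity change, negative = inhibition: -100% = full effect of reference inhibitor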); conditions: recombinant CYP1A2, luciferin-ME demethylation, luminescence; series mostly up to 11.4 µM
# Method in brief: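 Luminescent demethylation readout: Luciferin-ME (100uM, equal to Km) turned over by 20nM CYP1A2 for 60 min at room temperature after NADPH regeneration addition, following 10 min compound preincubation. Normalization used 57 uM furafylline as full inhibition.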
# [4] = Stat Signaling Pathway (AID 446); conditions: ME-180 (cervical carcinoma) SIE beta-lactamase reporter, IL-6 stimulated, 5 h; at 7.69 µM (top of the series) unless noted;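 also: ME-180 cervical cancer cells given 40 pM IL-6 alongside compound; SIE-controlled beta-lactamase reporter measured as 460/530 nm FRET emission ratio; % is scaled to controls: 0 for no effect and ±100 for the full control effect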
# Method in brief: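 Overnight-plated ME-180 cells bearing a STAT Inducible Element beta-lactamase reporter; 5 h co-exposure to compound and 40 pM IL-6; values normalized to 300 pM IL-6 and 125 nM JAK inhibitor controls.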
# [5] = biological target: Glucocorticoid receptor (Homo sapiens) (UniProt P04150); assay: GR-GFP Redistribution (AID 450;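 active = compounds whose dose series gives a full or clear partial fitted curve of increased nuclear translocation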; also: potency is read from the fitted curve at half-maximal effect); conditions: U2OS GR-GFP nuclear translocation, laser cytometry, 2 h
# [6] = biological target: Glucocorticoid receptor (Homo sapiens) (UniProt P04150); assay: GR-EFC Redistribution (AID 451; calls by dose curve; also: potency is read from the fitted curve at half-maximal effect); conditions: CHO-K1 GR-EFC translocation, beta-gal luminescence, 2 h
# Method in brief: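 CHO-K1 cells expressing nuclear EA and GR-ED fragments of b-gal; compounds titrated up to 46 uM final, 2 h at 37 C. GR nuclear translocation read as complemented b-gal luminescence after 1 h RT detection.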
# [7] = biological target: Mitogen-activated protein kinase 10 (Mus musculus) (UniProt Q61831); assay: JNK3 AlphaScreen Assay (AID 530); conditions: JNK3 lysate, c-Jun phosphorylation; series mostly up to 11.4 µM;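 also: kinase came from lysate of stimulated human HepG2 cells; signal reports phosphorylation of biotinylated GST-cJun 1-79 at Ser73 with 10 µM ATP; % is scaled to controls: 0 for no effect and ±100 for the full control effect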
# Method in brief: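 Activity was read by AlphaScreen after JNK3-containing HepG2 lysate (cytokine pre-activated) phosphorylated biotinylated GST-cJun with 10 uM ATP at room temperature. Phospho-Ser73 cJun antibody with Protein-A acceptor beads provided detection.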
# [8] = biological target: 3',5'-cyclic-AMP phosphodiesterase 4B (Homo sapiens) (UniProt Q07343); assay: qHTS Assay for Inhibitors of PDE-IV (AID 607; active = well fitted activation curve with a large enough effect in the main read-out, with a control signal flat, not every such curve was filed as active; also: % of control where 0% means no effect); conditions: HEK293 ACTOne CNG channel cells, membrane potential fluorescence; series mostly up to 22.9 µM
# Method in brief: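 Live HEK293 cells with a modified cyclic nucleotide-gated (CNG) channel report intracellular cAMP via membrane-potential dye fluorescence (ex 535/em 590 nm). Endogenous PDE-IV was targeted. Compounds were tested at up to 22.9 uM final; RO 20-1724 100 uM served as control.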
# [9] = biological target: Cytochrome P450 3A4 (Homo sapiens) (UniProt P08684); assay: qHTS Assay for Inhibitors and Substrates of Cytochrome P450 3A4 (AID 884; active = well fitted curve in the direction sought with a large enough effect; an effect the other way counts as inactive or inconclusive; also: potency is read from the fitted curve at half-maximal effect; nearly all actives have a fitted effect of over 50% in size); conditions: recombinant CYP3A4, Luciferin-PPXE luminescence; series mostly up to 57.1 µM
# Method in brief: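 Luminescent readout of luciferin produced by CYP3A4 (20 nM) dealkylation of Luciferin-PPXE, 25 uM (its KM). NADPH-driven reaction ran 60 min at RT after 10 min compound preincubation; data scaled to 57 uM ketoconazole as 100% inhibition.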
# [10] = biological target: Cytochrome P450 3A4 (Homo sapiens) (UniProt P08684); assay: qHTS Assay for Activators of Cytochrome P450 3A4 (AID 885; active = well fitted curve in the direction sought with a large enough effect; an effect the other way counts as inactive or inconclusive; also: nearly all actives have a fitted effect of over 65% in size); conditions: recombinant CYP3A4, Luciferin-PPXE luminescence, 60 min; series mostly up to 11.4 µM
# Method in brief: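 Using 20nM recombinant human CYP3A4 in potassium phosphate (200mM), substrate Luciferin-PPXE at 25uM, luminescent luciferin detection followed a 60-min RT NADPH reaction; data scaled to 57 uM ketoconazole.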
# [11] = biological target: Cytochrome P450 2C19 (Homo sapiens) (UniProt P33261); assay: qHTS Assay for Inhibitors and Substrates of Cytochrome P450 2C19 (AID 899; active = well fitted curve in the direction sought with a large enough effect; an effect the other way counts as inactive or inconclusive; also: potency is read from the fitted curve at half-maximal effect; nearly all actives have a fitted effect of over 60% in size); conditions: recombinant CYP2C19, luciferin-H EGE luminescence; series mostly up to 11.4 µM
# Method in brief: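 Luminescent read-out of luciferin formed from Luciferin-H EGE (10uM, equal to KM). Enzyme 5nM in 50mM KPO4; compound added, 10 min at 37C, then NADPH regenerating system for 60 min at 37C. Full inhibition defined by 57uM ketoconazole.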
# [12] = biological target: Cytochrome P450 2D6 (Homo sapiens) (UniProt P10635); assay: qHTS Assay for Inhibitors and Substrates of Cytochrome P450 2D6 (AID 891; active = well fitted curve in the direction sought with a large enough effect; an effect the other way counts as inactive or inconclusive; also: potency is read from the fitted curve at half-maximal effect; nearly all actives have a fitted effect of over 60% in size); conditions: recombinant CYP2D6, luciferin-ME EGE luminescence; series mostly up to 11.4 µM
# Method in brief: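 Luminescent read-out of luciferin formed by 5 nM human CYP2D6 demethylating 30 uM Luciferin-ME EGE (Km level) over 60 min at room temperature after NADPH regeneration addition. Data normalized to full inhibition by 1.43 uM quinidine.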
# [13] = biological target: Cytochrome P450 2C9 (Homo sapiens) (UniProt P11712); assay: qHTS Assay for Inhibitors and Substrates of Cytochrome P450 2C9 (AID 883; active = well fitted curve in the direction sought with a large enough effect; an effect the other way counts as inactive or inconclusive; also: nearly all actives have a fitted effect of over 60% in size; also: potency is read from the fitted curve at half-maximal effect; as to activity change, negative = inhibition: % is scaled to controls: 0 for no effect and ±100 for the full control effect); conditions: recombinant CYP2C9, luciferin-H luminescence, 60 min; series mostly up to 11.4 µM
# Method in brief: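 10nM CYP2C9 + 100uM Luciferin-H (=KM), 25mM KPO4; cpd 10 min 37C; NADPH regen, 60 min 37C; stop/detect with P450 Glo-Buffer 20 min; luminescence. Norm. to 57uM sulphaphenazole as full inhibition.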
# Chain of Cytochrome P450 3A4 (Homo sapiens) (P08684 whole entry, looked up): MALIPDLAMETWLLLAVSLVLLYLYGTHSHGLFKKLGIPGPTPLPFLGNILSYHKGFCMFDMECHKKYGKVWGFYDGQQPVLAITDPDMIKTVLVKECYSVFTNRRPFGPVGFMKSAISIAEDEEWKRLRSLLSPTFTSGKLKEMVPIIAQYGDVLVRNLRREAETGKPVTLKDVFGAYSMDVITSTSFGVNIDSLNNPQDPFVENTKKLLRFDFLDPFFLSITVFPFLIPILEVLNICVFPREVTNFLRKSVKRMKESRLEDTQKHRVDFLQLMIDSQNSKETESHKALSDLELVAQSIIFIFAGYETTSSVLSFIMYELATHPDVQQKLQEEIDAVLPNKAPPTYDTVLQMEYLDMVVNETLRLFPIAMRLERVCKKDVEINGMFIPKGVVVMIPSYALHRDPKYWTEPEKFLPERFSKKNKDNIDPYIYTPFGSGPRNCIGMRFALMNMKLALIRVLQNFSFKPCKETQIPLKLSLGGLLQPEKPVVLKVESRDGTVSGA
# Chain of 3',5'-cyclic-AMP phosphodiesterase 4B (Homo sapiens) (Q07343 whole entry, looked up): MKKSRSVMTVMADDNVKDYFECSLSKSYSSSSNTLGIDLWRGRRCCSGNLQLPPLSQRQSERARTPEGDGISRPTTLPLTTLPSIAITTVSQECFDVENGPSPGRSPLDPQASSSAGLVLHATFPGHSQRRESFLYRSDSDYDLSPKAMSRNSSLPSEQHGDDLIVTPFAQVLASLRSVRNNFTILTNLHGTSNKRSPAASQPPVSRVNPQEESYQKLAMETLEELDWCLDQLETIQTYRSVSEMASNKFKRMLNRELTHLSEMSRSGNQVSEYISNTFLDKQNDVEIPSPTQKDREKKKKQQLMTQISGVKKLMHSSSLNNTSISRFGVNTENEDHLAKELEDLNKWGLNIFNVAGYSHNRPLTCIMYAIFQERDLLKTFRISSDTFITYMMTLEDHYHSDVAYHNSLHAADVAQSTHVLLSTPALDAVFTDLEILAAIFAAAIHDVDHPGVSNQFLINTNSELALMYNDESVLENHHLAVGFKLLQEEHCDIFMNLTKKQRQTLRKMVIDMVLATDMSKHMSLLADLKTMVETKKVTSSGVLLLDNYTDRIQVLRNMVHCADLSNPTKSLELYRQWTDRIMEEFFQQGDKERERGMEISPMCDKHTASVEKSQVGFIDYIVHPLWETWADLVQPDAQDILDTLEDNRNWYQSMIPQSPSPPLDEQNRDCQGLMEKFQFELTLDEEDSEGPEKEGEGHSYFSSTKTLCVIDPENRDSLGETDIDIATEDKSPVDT
# Chain of Cytochrome P450 2C19 (Homo sapiens) (P33261 whole entry, looked up): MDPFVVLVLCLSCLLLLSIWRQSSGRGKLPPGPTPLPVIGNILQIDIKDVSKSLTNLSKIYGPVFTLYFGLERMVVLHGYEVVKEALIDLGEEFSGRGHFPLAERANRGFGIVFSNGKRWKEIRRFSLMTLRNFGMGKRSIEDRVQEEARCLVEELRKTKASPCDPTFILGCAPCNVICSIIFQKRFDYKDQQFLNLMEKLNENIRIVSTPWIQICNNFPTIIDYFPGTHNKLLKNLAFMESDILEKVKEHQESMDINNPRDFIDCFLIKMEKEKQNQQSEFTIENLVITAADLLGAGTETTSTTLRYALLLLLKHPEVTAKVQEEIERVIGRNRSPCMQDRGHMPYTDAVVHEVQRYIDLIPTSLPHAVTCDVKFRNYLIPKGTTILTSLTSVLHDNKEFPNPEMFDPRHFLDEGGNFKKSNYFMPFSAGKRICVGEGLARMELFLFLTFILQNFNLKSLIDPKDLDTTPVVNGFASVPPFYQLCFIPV
# Chain of Cytochrome P450 1A2 (Homo sapiens) (P05177 whole entry, looked up): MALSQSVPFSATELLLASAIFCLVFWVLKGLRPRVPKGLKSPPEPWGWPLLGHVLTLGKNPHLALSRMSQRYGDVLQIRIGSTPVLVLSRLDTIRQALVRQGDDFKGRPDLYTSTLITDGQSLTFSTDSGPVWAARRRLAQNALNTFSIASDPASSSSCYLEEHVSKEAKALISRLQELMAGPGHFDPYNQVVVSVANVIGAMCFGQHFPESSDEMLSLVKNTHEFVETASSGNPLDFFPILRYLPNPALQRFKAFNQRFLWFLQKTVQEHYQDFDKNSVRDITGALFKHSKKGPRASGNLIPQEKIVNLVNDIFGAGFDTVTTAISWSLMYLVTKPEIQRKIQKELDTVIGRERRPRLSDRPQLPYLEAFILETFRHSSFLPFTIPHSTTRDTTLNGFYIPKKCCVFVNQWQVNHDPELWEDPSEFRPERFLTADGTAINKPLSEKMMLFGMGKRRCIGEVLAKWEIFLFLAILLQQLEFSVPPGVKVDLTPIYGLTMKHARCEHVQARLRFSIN
# Chain of Lysosomal acid glucosylceramidase (Homo sapiens) (P04062 whole entry, looked up): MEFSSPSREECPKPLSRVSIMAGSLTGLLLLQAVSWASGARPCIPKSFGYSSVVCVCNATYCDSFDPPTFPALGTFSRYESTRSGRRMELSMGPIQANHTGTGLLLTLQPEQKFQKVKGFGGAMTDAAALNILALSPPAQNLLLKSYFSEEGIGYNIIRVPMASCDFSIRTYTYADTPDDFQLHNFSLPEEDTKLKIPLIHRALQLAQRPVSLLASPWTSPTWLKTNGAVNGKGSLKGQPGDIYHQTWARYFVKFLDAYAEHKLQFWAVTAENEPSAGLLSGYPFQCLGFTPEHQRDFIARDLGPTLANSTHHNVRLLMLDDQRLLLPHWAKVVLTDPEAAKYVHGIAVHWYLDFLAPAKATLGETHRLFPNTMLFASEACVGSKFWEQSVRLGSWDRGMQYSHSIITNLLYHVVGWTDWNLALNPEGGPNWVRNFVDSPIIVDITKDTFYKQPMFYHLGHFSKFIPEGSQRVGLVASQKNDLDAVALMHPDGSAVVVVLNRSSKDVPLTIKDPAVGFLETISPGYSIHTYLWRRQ
# Chain of Cytochrome P450 2D6 (Homo sapiens) (P10635 whole entry, looked up): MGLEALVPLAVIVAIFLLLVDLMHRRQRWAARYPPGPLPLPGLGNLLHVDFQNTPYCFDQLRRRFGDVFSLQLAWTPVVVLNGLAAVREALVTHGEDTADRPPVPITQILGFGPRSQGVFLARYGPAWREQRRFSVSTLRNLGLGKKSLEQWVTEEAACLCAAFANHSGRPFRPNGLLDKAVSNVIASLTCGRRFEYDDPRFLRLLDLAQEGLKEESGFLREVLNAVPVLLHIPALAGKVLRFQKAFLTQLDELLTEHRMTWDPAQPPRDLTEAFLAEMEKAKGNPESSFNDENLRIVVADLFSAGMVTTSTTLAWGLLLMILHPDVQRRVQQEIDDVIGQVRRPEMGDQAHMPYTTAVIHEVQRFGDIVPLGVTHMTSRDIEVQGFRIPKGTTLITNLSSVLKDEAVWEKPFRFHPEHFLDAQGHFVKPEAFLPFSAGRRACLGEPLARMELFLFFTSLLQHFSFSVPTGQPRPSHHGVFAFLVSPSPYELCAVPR
# Chain of Glucocorticoid receptor (Homo sapiens) (P04150 whole entry, looked up, the tested form may be a part): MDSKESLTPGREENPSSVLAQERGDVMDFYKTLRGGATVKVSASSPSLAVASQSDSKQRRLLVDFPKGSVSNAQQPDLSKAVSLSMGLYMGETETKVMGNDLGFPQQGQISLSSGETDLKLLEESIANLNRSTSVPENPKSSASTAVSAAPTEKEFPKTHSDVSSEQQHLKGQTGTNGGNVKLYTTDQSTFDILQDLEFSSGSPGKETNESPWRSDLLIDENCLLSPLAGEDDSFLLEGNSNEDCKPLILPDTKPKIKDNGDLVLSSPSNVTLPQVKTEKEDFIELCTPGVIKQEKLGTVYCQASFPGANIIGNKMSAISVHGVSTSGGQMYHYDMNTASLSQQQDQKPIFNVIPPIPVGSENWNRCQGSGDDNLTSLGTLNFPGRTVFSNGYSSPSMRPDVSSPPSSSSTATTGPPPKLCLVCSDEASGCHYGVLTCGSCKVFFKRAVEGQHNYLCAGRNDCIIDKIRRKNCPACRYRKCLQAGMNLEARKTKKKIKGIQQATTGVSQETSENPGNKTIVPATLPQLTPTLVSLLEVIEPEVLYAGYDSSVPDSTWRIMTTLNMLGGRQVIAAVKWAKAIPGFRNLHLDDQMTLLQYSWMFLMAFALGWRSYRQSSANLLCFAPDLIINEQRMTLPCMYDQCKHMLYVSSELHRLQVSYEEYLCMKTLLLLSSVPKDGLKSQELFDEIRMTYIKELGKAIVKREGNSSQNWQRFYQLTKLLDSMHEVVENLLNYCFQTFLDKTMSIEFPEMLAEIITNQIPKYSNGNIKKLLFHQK
# Chain of Cytochrome P450 2C9 (Homo sapiens) (P11712 whole entry, looked up): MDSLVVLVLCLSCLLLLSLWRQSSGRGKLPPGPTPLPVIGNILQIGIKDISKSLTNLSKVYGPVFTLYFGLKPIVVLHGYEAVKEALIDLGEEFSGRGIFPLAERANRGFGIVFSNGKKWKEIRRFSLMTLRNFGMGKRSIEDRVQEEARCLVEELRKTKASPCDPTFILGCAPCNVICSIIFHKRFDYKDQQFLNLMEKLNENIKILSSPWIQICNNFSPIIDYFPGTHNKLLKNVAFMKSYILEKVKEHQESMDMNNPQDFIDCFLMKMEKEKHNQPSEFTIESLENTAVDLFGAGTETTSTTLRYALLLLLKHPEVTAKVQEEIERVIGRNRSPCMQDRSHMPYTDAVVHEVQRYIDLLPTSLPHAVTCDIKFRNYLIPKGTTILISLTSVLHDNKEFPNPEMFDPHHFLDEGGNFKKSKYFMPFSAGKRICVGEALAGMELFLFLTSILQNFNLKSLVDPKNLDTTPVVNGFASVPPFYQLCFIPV
Structure (SMILES),Potency [1],"activity change, negative = inhibition [2]",Potency [3],"activity, negative = inhibition [4]",Potency [5],Potency [6],Potency [7],Potency [8],Potency [9],Potency [10],"activity change, negative = inhibition [3]",Potency [11],Potency [12],Potency [13]
O=C(c1ccccc1)[C@H](Nc1ccc2ccccc2c1)c1ccccc1,> 11.4 µM,23.6%,0.794 µM (active),-0.0129%,> 46 µM,> 9.22 µM,inactive,inactive,3.16 µM (active),inactive,–,–,–,–
Cc1ccc(N[C@H](c2ccccc2)c2ccc3cccnc3c2O)cc1,> 11.4 µM,-6.67%,–,3.71%,> 46 µM,> 9.22 µM,inactive,inactive,–,inactive,-24.5% [at 2.29 µM],–,–,–
Cc1ccc(C(=N)c2ccccc2Cc2cccc3ccccc23)c2ccccc12,> 11.4 µM,-3.34%,1 µM (active),13.8%,> 46 µM,> 9.22 µM,inactive,inactive,3.98 µM (active),inactive,–,1.26 µM (active),–,–
OCCNc1ncnc2nc[nH]c12,> 11.4 µM,7.92%,inactive,2.92%,> 46 µM,> 9.22 µM,inactive,inactive,–,inactive,–,–,–,–
Cc1cc2ccccc2c[n+]1CC(O)C[n+]1cc2ccccc2cc1C,> 11.4 µM,-5.85%,inactive,4.97%,> 46 µM,> 9.22 µM,inactive,inactive,–,–,–,–,0.0251 µM (active),–
Cc1ccc(C2=Nc3ccccc3S[C@@H](c3cccc([N+](=O)[O-])c3)C2)cc1,> 11.4 µM,-7.9%,2 µM (active),-8.15%,> 46 µM,> 9.22 µM,inactive,inactive,3.98 µM (active),–,–,3.98 µM (active),–,–
Cc1cc(C)cc(C(=N)c2ccccc2Cc2cccc3ccccc23)c1,> 11.4 µM,1.53%,–,8.92%,> 46 µM,> 9.22 µM,inactive,inactive,–,inactive,-5.4% [at 2.29 µM],1.58 µM (active),–,inactive
c1ccc(C[n+]2cccc(-c3cc4ccccc4[nH]3)c2)cc1,> 11.4 µM,2.74%,1.26 µM (active),-0.473%,> 46 µM,> 9.22 µM,inactive,inactive,–,–,–,–,1.26 µM (active),–
Clc1ccc(Cl)c(SCCCN2CCNCC2)c1,> 11.4 µM,3.23%,0.501 µM (active),-0.882%,> 46 µM,> 9.22 µM,inactive,inactive,–,–,–,–,2.51 µM (active),–
CC1(C)N=C(N)N=C(N)N1CCCCc1ccccc1,> 11.4 µM,7.1%,–,0.495%,> 46 µM,> 9.22 µM,inactive,inactive,–,–,-4.3% [at 2.29 µM],–,3.16 µM (active),–
COc1ccc2c(Cc3c4ccccc4cc4ccccc34)cncc2c1O,> 11.4 µM,9.25%,0.126 µM (active),-0.764%,> 46 µM,> 9.22 µM,inactive,inactive,–,inactive,–,2.51 µM (active),–,–
Cc1cc(OCc2nc(N)nc(N)c2-c2ccc(Cl)c(Cl)c2)ccc1[N+](=O)[O-],> 11.4 µM,-18.3%,5.01 µM (active),-17.5%,> 46 µM,> 9.22 µM,inactive,inactive,–,inactive,–,3.16 µM (active),–,1.58 µM (active)
N=c1sc2ccccc2n1CCS (tested in a mixture with another compound),4.5 µM (active),6.12%,1 µM (active),-20%,> 46 µM,> 9.22 µM,inactive,inactive,–,inactive,–,1.58 µM (active),0.316 µM (active),–
